This note sets out measurements from PubChem BioAssay (EPA / NIEHS).

Results filed as inconclusive are left out. Activity calls are given as the source filed them. Rule for the calls: active = hit-call score of the fitted dose curve at least 0.9, where 1 is the maximum; inconclusive = response in the unintended direction; inactive = score below 0.9.

The nature of the experiment: CCTE_Shafer_MEA_acute_LDH: CCTE's Lactate Dehydrogenase Assay for Cytotoxicity in the Neural Acute Assay, Shafer Lab (AID 2284086).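 Note: active means LDH release rises above DMSO vehicle level.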 On the procedure: CCTE_Shafer_MEA_acute assay is conducted using Axion Biosystems 48 well microelectrode array (MEA) plates and Maestro recording system. Each well of the MEA plate contains a grid of 16 microelectrodes embedded in the culture surface. Electrically active cells, such as neurons, can be cultured over the electrodes, and electrical activity in these cells can be recorded extracellularly. The spontaneous firing of neurons is captured from each electrode on a microsecond timescale providing both temporally and spatially precise data. […] The CCTE_Shafer_MEA_acute assay uses primary cultures of rat cortical neurons. As these cultures mature over time, neural networks develop functional activity and form cohesive networks in which electrical activity can be highly coordinated. Baseline 40-minute recordings are made on days post-plating 13 or 15, followed by a secondary 40-minute recording after chemical exposure.CCTE_Shafer_MEA_acute_LDH is a component of the CCTE_Shafer_MEA_acute assay. It measures the lactate dehydrogenase enzyme activity using spectrophotometry.Data from the assay component CCTE_Shafer_MEA_acute_LDH was analyzed into 1 assay endpoint. This assay endpoint, CCTE_Shafer_MEA_acute_LDH, was analyzed in the positive analysis fitting direction relative to DMSO as the negative control and baseline of activity. Using a type of viability reporter, gain-of-signal activity can be used to understand cell viability.
Immediately following the 40 min recording in the presence of compounds, 50 uL of media was removed from each well and transferred to a sterile 96-well plate. This was used to determine LDH released from cells during compound exposure using a kit from Promega where absorbance was determined in a Molecular Devices VersaMax plate reader at 490 nm.
Consider `N=C(N)c1ccc(OCCCCCOc2ccc(C(=N)N)cc2)cc1`, for which the result was inactive.

For `CCCCc1oc2ccccc2c1C(=O)c1cc(I)c(OCCN(CC)CC)c(I)c1`, the result was inactive.

On to `Oc1c(Cl)cc(Cl)cc1Sc1cc(Cl)cc(Cl)c1O`, for which the outcome was inactive.

As to `Oc1ccc(Cc2ccccc2O)cc1`, the compound was classed as inactive.

As to `CN(C)CCOC(c1ccccc1)c1ccccc1`, the result was inactive.

As to `CC(=O)Nc1ccc(O)cc1`, the outcome was inactive.

Take `O=C(CCCN1CCC(O)(c2ccc(Cl)cc2)CC1)c1ccc(F)cc1`: the compound was called inactive.

With `OCC(CO)(CBr)CBr`, the compound was called inactive.

As for `CCCCCCCCCCCC`, the call was inactive.

For the compound `O=C1NS(=O)(=O)c2ccccc21`, the outcome was inactive.
